Source: PubChem BioAssay
Hits are enriched below; roughly 1.2% of the tested compounds scored in any of these assays.
p53null 39C kill – kills p53 null cells at the nonpermissive temperature; Potency, µM (doses to about 46.1 µM), usual class: cytotoxic; H1299 p53-null (neo) cells, 39C, ATPlite viability, 24 h; 55,000 tested, 0.97% active; note: nearly all actives have a fitted effect of over 50% in size
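Following overnight plating at 37C (600 cells/well), H1299-neo or H1299-p53A138V cells are dosed up to 46 uM. Incubation lasts 24 hr at 39C before ATP detection.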
FH mod – Identification of activators of human fumarate hydratase by quantitative high-throughput screening. 54,000 tested, 0.22% active. FH coupled MDH/diaphorase resazurin fluorescence, 15 min. Potency, µM (highest dose often 79.9 µM), actives largely listed as inhibitors; note: the screen sought activators but most active calls are inhibition curves; nearly all actives have a fitted effect of over 45% in size
Target sequence (P07954 whole entry, looked up): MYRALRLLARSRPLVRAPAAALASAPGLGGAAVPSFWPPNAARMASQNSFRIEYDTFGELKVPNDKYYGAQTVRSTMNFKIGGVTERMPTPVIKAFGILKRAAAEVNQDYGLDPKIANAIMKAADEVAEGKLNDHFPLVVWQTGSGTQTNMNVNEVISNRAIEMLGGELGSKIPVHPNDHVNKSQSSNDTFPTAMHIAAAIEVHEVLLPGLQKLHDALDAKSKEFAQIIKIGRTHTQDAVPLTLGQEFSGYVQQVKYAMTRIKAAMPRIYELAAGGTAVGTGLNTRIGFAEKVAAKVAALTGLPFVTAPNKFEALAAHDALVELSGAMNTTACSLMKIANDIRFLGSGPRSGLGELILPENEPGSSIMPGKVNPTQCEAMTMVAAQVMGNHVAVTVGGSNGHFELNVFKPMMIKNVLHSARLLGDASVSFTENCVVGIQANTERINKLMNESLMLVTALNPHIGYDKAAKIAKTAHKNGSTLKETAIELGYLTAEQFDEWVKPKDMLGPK
p53null 32C tox – kills p53 null cells at the permissive temperature; H1299-neo p53 null cells, ATP luminescence, 24 h, 32C; 55,000 tested, 0.62% active; Potency, µM (doses to about 46.1 µM), most hits filed as cytotoxic; note: nearly all actives have a fitted effect of over 55% in size
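Cells lacking p53 (H1299-neo) are plated at 600 per well and allowed to settle overnight at 37C. Test compounds (up to 46 uM) are added and held 24 hours at 32C, then ATP is quantified by luminescence.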
Each line names hits and unclear results; the compound was inactive in the other large screens; ! = a repeat was not active. Calls come from the whole dose curve; as a rule, active = well fitted curve in the direction sought with a large enough effect; inconclusive = small, poorly fitted or top-dose-only effect, or another doubt; inactive = no such curve, though single readings can be large; an effect the other way counts as inactive or inconclusive.

C=C1C2(C)CC3C(C)(O)C4=CC(=O)OC(C)(C)C4=CCC3(C)C13C(=O)OC(C)C3(O)C2=O (stereo not given)	none (no result: p53null 39C kill, p53null 32C tox)
Cc1nc2c(=O)n(C)c(=O)nc-2n(C)n1	p53null 39C kill 3.16µM, p53null 32C tox 1.26µM (no result: FH mod)
C=CC/C=C\C/C=C\CCCCCCCc1cc(O)cc(O)c1	none (no result: p53null 39C kill, p53null 32C tox)
CC1(C)CC/C(=C/c2ccc(Cl)cc2)C1(O)Cn1cncn1 (stereo not given)	none (no result: p53null 39C kill, p53null 32C tox)
CN(C)CCc1c[nH]c2ccc(CN3CCN(C)S3(=O)=O)cc12	none (no result: p53null 39C kill, p53null 32C tox)
O=S(=O)(c1ccccc1F)N1CCOc2c(N3CCNCC3)cccc21	none (no result: p53null 39C kill, p53null 32C tox)
COCC1OC(=O)c2coc3c2C1(C)C1=C(C3=O)C2CCC(=O)C2(C)CC1OC(C)=O (stereo not given)	none (no result: p53null 39C kill, p53null 32C tox)
CCn1nc(-c2ccccc2)nc2c(=O)n(C)c(=O)nc1-2	p53null 32C tox 3.55µM (no result: FH mod)
O=C(Nc1nc2ccccc2s1)c1cccn(Cc2ccccc2)c1=O	p53null 32C tox inconclusive
COC(=O)C1CN(C#N)N(c2ccc(Cl)cc2)C12c1ccccc1-c1ccccc12 (stereo not given)	p53null 39C kill inconclusive, p53null 32C tox 8.91µM (no result: FH mod)
O=C(O)c1ccnc2cc(C(OCCN3CCCCC3)c3ccccc3Cl)[nH]c12 (stereo not given)	none (no result: p53null 39C kill, p53null 32C tox)
O=C1OC(c2ccc(O)c(S(=O)(=O)O)c2)(c2ccc(O)c(S(=O)(=O)O)c2)c2c(Br)c(Br)c(Br)c(Br)c21	FH mod 27.6µM (no result: p53null 39C kill, p53null 32C tox)
CN(N=O)c1cc(O)ccc1O	FH mod 2.24µM (no result: p53null 39C kill, p53null 32C tox)
C[N@@+]1(CC2CC2)CC[C@]23c4c5ccc(O)c4O[C@H]2C(=O)CC[C@@]3(O)[C@H]1C5	none (no result: p53null 39C kill, p53null 32C tox)
CC(C(=O)c1ccccc1)N(C)C (stereo not given)	none (no result: p53null 39C kill, p53null 32C tox)
C[C@H]1CN(Cc2ccc(CC(=O)N3CCC(Nc4cccc(F)c4)CC3)cc2)CCN1	none (no result: p53null 39C kill, p53null 32C tox)
CCN1C[C@]2(COC(=O)c3ccccc3N3C(=O)C[C@H](C)C3=O)CC[C@H](OC)[C@@]34[C@@H]5C[C@H]6[C@H](OC)[C@@H]5[C@](O)(C[C@@H]6OC)[C@](O)([C@@H](OC)[C@H]23)[C@@H]14	none (no result: p53null 39C kill, p53null 32C tox)
C=CCC1(C(C)CC)C(=O)NC(=O)NC1=O (stereo not given)	none (no result: p53null 39C kill, p53null 32C tox)
CCCN1CCO[C@@H]2c3cc(O)ccc3OC[C@H]21	none (no result: p53null 39C kill, p53null 32C tox)
COC[C@@H]1OC(=O)c2coc3c2[C@]1(C)C1=C(C3=O)[C@H]2CC[C@H](O)[C@@]2(C)C[C@@H]1OC(C)=O	none (no result: p53null 39C kill, p53null 32C tox)
Cc1ccccc1Cn1cccc(C(=O)Nc2nc3ccccc3s2)c1=O	p53null 32C tox 10µM
N#C/C(=C/c1ccc(O)c(O)c1)C(N)=S	FH mod 12.6µM! (no result: p53null 39C kill, p53null 32C tox)
C[C@H]([C@H](O)CCC(C)(C)O)[C@H]1CC[C@@]2(O)C3=CC(=O)[C@@H]4C[C@@H](O)[C@@H](O)C[C@]4(C)[C@@H]3CC[C@]12C	none (no result: p53null 39C kill, p53null 32C tox)
CCCN1CCc2cccc3c2[C@H]1Cc1ccc(O)c(O)c1-3	FH mod 7.94µM (no result: p53null 39C kill, p53null 32C tox)
COC1CC(O[C@H]2CC[C@@]3(C)C(CCC4C3CC[C@]3(C)C(C5=CC(=O)OC5)CCC43O)C2)OC(C)C1OC1OC(COC2OC(CO)C(O)C(O)C2O)C(O)C(O)C1O (stereo not given in full)	none (no result: p53null 39C kill, p53null 32C tox)
COc1cccc(NCC(F)Cn2c3ccc(Br)cc3c3cc(Br)ccc32)c1 (stereo not given)	none (no result: p53null 39C kill, p53null 32C tox)
